A selection: hits, their analogues and other compounds. The true share with any hit is near 22%.
LmPK inhibitor: blocks Leishmania mexicana pyruvate kinase activity; Q27686; purified LmPK, Kinase-Glo ATP luminescence, 1 h; Potency, µM (highest dose often 57.5 µM), inactives show top-dose activity change, negative = inhibition, actives largely listed as inhibitors; actives 0.37% (n = 290,000); AID 1721; also: potency is read from the fitted curve at half-maximal effect; % is scaled to controls: 0 for no effect and ±100 for the full control effect
Target sequence (Q27686 whole entry, looked up): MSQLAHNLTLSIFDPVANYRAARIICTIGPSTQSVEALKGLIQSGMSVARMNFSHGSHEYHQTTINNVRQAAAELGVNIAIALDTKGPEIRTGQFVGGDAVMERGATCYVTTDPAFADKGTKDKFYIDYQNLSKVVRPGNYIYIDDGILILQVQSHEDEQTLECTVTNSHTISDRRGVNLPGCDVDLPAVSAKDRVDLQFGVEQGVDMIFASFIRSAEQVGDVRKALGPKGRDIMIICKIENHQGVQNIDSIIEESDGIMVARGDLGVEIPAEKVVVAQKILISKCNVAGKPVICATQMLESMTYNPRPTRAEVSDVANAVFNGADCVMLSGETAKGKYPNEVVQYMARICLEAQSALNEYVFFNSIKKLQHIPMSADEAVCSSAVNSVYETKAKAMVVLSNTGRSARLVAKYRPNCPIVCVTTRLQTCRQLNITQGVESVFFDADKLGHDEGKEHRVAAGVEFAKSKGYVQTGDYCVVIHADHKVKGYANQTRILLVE
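qHTS format; LmPK 0.1 nM; substrates PEP 0.5 mM and ADP 0.1 mM. One-hour room-temperature incubation, then coupled luciferase luminescence; 0.5 nM enzyme wells mark activation.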
Pf growth 48h: inhibits P. falciparum growth in the first generation, 48 h | P. falciparum luciferase growth in erythrocytes, 48 h | Potency, µM (titrated, usually from 28.7 µM), without a hit: at the top dose activity change, negative = inhibition, most hits filed as inhibitors | actives 5.9% (n = 310,000); also: potency is read from the fitted curve at half-maximal effect; % is scaled to controls: 0 for no effect and ±100 for the full control effect
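Compounds are pin-transferred into medium, infected erythrocytes (2% hematocrit, 0.1% parasitemia final) are added, and plates sit one parasite generation at 37 C in 5% CO2. Detection reagent is then added and luminescence measured.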
Cycloheximide cs: affects cycloheximide protein synthesis inhibition readout, counter-screen. cell reporter, cycloheximide protein synthesis inhibition counterscreen. max response, %. actives 12% (n = 300,000). AID 2314; in the data active = max response mostly above about 13%, no sharp cut-off; inactive = mostly below about 14%; also: read at 38.3 µM for the half of the compounds with a filed dose; 0% is about no effect
Shiga toxin inh: inhibitors of Shiga toxin in Vero cells. Vero cells, Shiga toxin protein synthesis inhibition reporter. inhibition, % at 38.7 µM. actives 9.2% (n = 290,000). AID 2315; in the data active = inhibition mostly above about 28%, no sharp cut-off; inactive = mostly below about 43%; also: 0% is about no effect
Pf growth 96h: P. falciparum growth inhibition at 96 hour, primary screen for plastid delayed-death inhibitors. P. falciparum luciferase reporter growth, 96 h. Potency, µM (top dose mostly 28.7 µM), without a hit: at the top dose activity change, negative = inhibition, usual class: inhibitors. actives 6.9% (n = 320,000). AID 504834; also: potency is read from the fitted curve at half-maximal effect; % is scaled to controls: 0 for no effect and ±100 for the full control effect
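Compounds incubated with erythrocytes infected by luciferase-expressing P. falciparum (2% hematocrit, 0.05% parasitemia final) for 96 hours, 37 C in 5% CO2. Growth inhibition scored as decreased luciferase luminescence.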
* = called active by the depositor; i = inactive; ? = inconclusive; nt = not tested or not shown. Unless noted, calls follow the shape of the dose curve; as a rule, active = well fitted inhibition curve with a large enough effect; inconclusive = small, poorly fitted or top-dose-only effect, or another doubt; inactive = no such curve, though single readings can be large or run the other way.

SMILES	LmPK inhibitor	Pf growth 48h	Cycloheximide cs	Shiga toxin inh	Pf growth 96h
Cc1ccc(C(=O)CSc2nnc(-c3cccs3)n2C)o1	3.5%	nt	-8.7	-4.2	?
COc1ccc(OC)c(N=c2oc3c(OC)cccc3cc2C(=O)NCc2ccco2)c1	0.7%	8.5%	-0.9	54.0	17.9%
C=CCn1c(CNc2ccccc2)nnc1SCC(=O)N/N=C/c1ccccc1O	1.3%	?	8.3	-14.1	?
O=C(NC(=S)N1CCOCC1)c1cc2ccccc2o1	?	29.1%	11.5*	70.3*	6.0%
COc1ccc(N2CCN(C(=O)c3ccc(NS(=O)(=O)c4ccccc4)cc3)CC2)cc1	-0.4%	?	20.3*	34.6	-23.2%
O=[N+]([O-])c1cccc(C=Nc2cccc3ccccc23)c1O	?	1.5%	4.3	-11.3	-1.6%
COc1ccc(/C(C)=N/NC(=O)CNC(=O)/C=C\c2ccccc2OC)c(OC)c1	-0.4%	?	14.0*	31.4*	-13.2%
CC(C)(C)C1COc2ccccc2N1C(=O)c1ccccc1Cl (stereo not given)	8.5%	-10.2%	-3.3	-17.4	3.6%
Cc1cc(NC(=O)CCOc2ccccc2)no1	-1.5%	55.5%	7.2	0.3	1.3%
CC(=O)NCc1ccc(S(=O)(=O)NC(C(=O)O)C(C)C)cc1 (stereo not given)	1.0%	-14.4%	2.0	-10.3	16.7%
O=[N+]([O-])c1ccccc1-c1ccc(C(=S)N2CCCC2)o1	-9.4%	i	44.0*	97.3*	-186.6%
Cc1cccc(C)c1N/C=C/c1onc(C)c1[N+](=O)[O-]	-3.1%	-7.2%	-0.5	-6.9	1.9%
Cc1cc(C)nc(NC(=O)c2ccc(Cl)cc2Cl)n1	-4.2%	-12.7%	-1.6	15.9	17.7%
CC(=O)Nc1ccc(Nc2c([N+](=O)[O-])c(=O)n(-c3ccccc3)c3ccccc23)cc1	-2.5%	?	7.1	-16.3	18.2%
CCCCOc1ccc(CSc2n[nH]c(C)n2)cc1	-1.6%	?	32.5*	92.9*	5.7%
O=C(COC(=O)/C=C/c1ccc(OC(F)F)cc1)Nc1ccc(S(=O)(=O)N2CCCC2)cc1	4.2%	-1.4%	-1.8	-30.2	-8.4%
O=C(c1ccc(Cl)s1)N1CCN(c2ccccc2)CC1	2.4%	-17.1%	17.4*	28.1*	?
CC(Nc1cc(N2CCNCC2)ccc1[N+](=O)[O-])c1ccccc1 (stereo not given)	4.7%	-24.8%	6.0	9.2	34.6%
C=CCn1c(C)cc(-c2csc(NC(=O)CCc3nc4ccccc4c(=O)[nH]3)n2)c1C	nt	?	nt	nt	-2.8%
O=C(Nc1ncccc1O)c1ccc(NS(=O)(=O)c2ccc3[nH]c(=O)[nH]c3c2)cc1	nt	0.131µM*	nt	nt	0.104µM*
Cc1cc(C)c(S(C)(=O)=O)c(S(=O)c2ccc(Cl)cc2)n1 (stereo not given)	-2.7%	-3.1%	-5.7	-14.4	101.6%
O=C(NC1CCCCCC1)c1c(O)c2ccccc2[nH]c1=O	-2.9%	?	25.0*	84.4*	6.2%
CC(C)c1nc2oc3c(NCCO)ncnc3c2c2c1COC(C)(C)C2	-0.2%	-6.6%	-1.5	-3.1	?
Cc1ccc(CNCC(O)c2ccccc2)s1 (stereo not given)	2.2%	11.7µM*	13.5*	5.3	123.5%
COc1ccc(C(=O)n2nc(-c3ccccc3)nc2SC)cc1	0.3%	35.2%	-1.6	11.3	?
SMILES	LmPK inhibitor	Pf growth 48h	Cycloheximide cs	Shiga toxin inh	Pf growth 96h
Cc1ccc2nc(N/N=C/c3ccco3)cc(C)c2c1	-3.4%	?	50.7*	71.6*	11.0%
CC(C)NC(=O)C(=O)NCCCN1CCOCC1	2.7%	-21.5%	-1.8	-8.0	-28.2%
CC(C)Cc1cc(C(=O)Nc2ccc(F)cc2F)no1	-20.8%	77.2%	56.2*	90.4*	?
NS(=O)(=O)c1ccc(CNC(=O)c2ccc(S(=O)(=O)NCc3ccco3)cc2)cc1	nt	9.3%	nt	nt	2.8%
CN1CCN(S(=O)(=O)c2ccc(NC(=S)NC(=O)C(C)(C)C)cc2)CC1	2.2%	-3.0%	2.8	-1.7	67.6%
O=C(c1cccc(C(=O)N2CCN(c3ccccc3)CC2)c1)N1CCN(c2ccccc2)CC1	-9.3%	13.1µM*	-3.5	2.6	nt
COc1ccc(N(C)S(=O)(=O)c2cccc(C(=O)NCc3ccc4c(c3)OCO4)c2)cc1	-2.6%	-45.1%	2.0	11.2	-22.3%
Cc1cccc(C(=O)N=c2sccn2C)c1[N+](=O)[O-]	-3.2%	70.8%	50.4*	74.1*	68.6%
Cc1nc(SCc2ccccc2)c2ccsc2n1	-0.3%	2.3%	-1.3	-5.2	13.6%
O=C(NC1CCCCC1)N1CCc2ccccc21	-12.5%	105.0%	27.9*	46.9*	4.6%
CCCCC1=NN2C(=N)CC(=O)N=C2S1	-1.4%	25.9%	-1.4	-15.5	?
O=C(c1cccc2ccccc12)C1CCCN(C(=O)CCN2CCCO2)C1 (stereo not given)	3.2%	0.2%	9.1	12.6	?
COc1cccc(-c2ccc(-c3noc(-c4cccs4)n3)c(OC)n2)c1	-0.4%	1.5%	-4.3	-24.3	29.9%
Cc1nc(N2CCN(c3ccccn3)CC2)c2c(C)c(C(=O)Nc3ccc(F)cc3Cl)sc2n1	-6.5%	?	10.9	-6.3	14.1%
Cn1c(N)c(C(=O)COC(=O)c2ccccn2)c(=O)n(C)c1=O	-0.5%	26.8%	-1.5	-19.9	-1.5%
COc1ccc(N2C(=O)C3C(c4ccc(C(=O)O)cc4)NC(Cc4ccccc4)(C(=O)O)C3C2=O)c([N+](=O)[O-])c1 (stereo not given)	1.3%	12.4%	6.2	-16.0	2.94µM*
O=C(COc1ccc(/C=N/NC(=O)c2cccnc2)cc1)Nc1ccccc1	-4.0%	14.5%	29.0*	24.7	-4.8%
CCOC(=O)c1c(NC(=O)C2CC(Cl)=CCC2C(=O)O)sc2c1CC(C)(C)OC2 (stereo not given)	4.1%	-18.3%	-2.2	3.3	-12.0%
O=C(O)CC(=O)Nc1cc(Cl)ccc1O	-1.7%	nt	-6.1	-3.5	6.4%
c1csc(-c2nc(-c3ccc(-c4ccon4)s3)no2)c1	-9.0%	392.8%	56.1*	65.4*	259.9%
COCCNC(=S)N/N=C1\CC(C)CC(C)(C)C1 (stereo not given)	1.0%	?	-1.7	-12.5	4.65µM*
CCOC(=O)c1ccc(N2CCOCC2)c(NC(=O)c2c(-c3ccccc3)noc2C)c1	4.2%	13.1µM*	0.5	10.3	?
O=C(c1cc2cc(Cl)ccc2[nH]1)N1CCN(Cc2ccc3c(c2)OCO3)CC1	-2.3%	?	13.3*	8.1	?
CC(=O)N(Cc1ccc(F)cc1)C1=C(NCCc2ccccc2)C(=O)c2ccccc2C1=O	9.0%	nt	-1.8	-11.3	0.0037µM*
COc1ccc(-c2cc(C(=O)N3CCCC3)no2)cc1	-16.0%	45.5%	25.0*	73.7*	-0.1%

Screening results deposited in PubChem BioAssay by National Center for Advancing Translational Sciences (NCATS).
